Screening results deposited in PubChem BioAssay by several laboratories.
CIT2-GFP yeast = yeast TOR pathway CIT2-GFP modulation. S. cerevisiae CIT2-GFP strain, flow cytometry, 3 h; 100 means same as DMSO wells. GFP response vs DMSO, % at 10 µM. hit rate 0.065% among 320,000. AID 2029;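 active = GFP response relative to DMSO above a set limit, near the screen mean plus 3 SD, cut at about 150% in these data; inconclusive = Fewer than 70 cells measured for a yeast strain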;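 note: ratio of well median GFP fluorescence to mean of DMSO wells on the plate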
RPL19A TOR yeast = modulators of TOR pathway RPL19A-GFP in S. cerevisiae; S. cerevisiae RPL19A-GFP strain, flow cytometry, 3 h; active compounds read low; AID 2025; hit rate 0.3% among 330,000; percent response vs DMSO, % at 10 µM;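 active = percent response vs DMSO below 50%; inconclusive = fewer than 70 events counted for the yeast strain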;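 note: median channel GFP fluorescence of the barcoded RPL19A-GFP strain; lower means less RPL19A-GFP as with rapamycin TOR inhibition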
LAP4-GFP MLPCN = alters LAP4-GFP fluorescence in TOR pathway yeast screen; GFP response vs DMSO, % at 10 µM; hit rate 0.34% among 320,000; S. cerevisiae LAP4-GFP multiplex, flow cytometry GFP, 3 h; median GFP as percent of DMSO wells;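 active = GFP response vs DMSO above a set limit, about the screen mean plus 3 SD, cut at about 150% in these data; inconclusive = under 70 cell events counted for the yeast strain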
AGP1 TOR yeast = modulators of TOR pathway AGP1-GFP in S. cerevisiae; S. cerevisiae AGP1-GFP multiplex flow cytometry, 3 h; GFP as percent of DMSO wells; GFP response vs DMSO, % at 10 µM; hit rate 0.02% among 320,000; AID 2066;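 active = GFP response relative to DMSO above a set limit, near screen average plus 3 SD, cut at about 150% in these data; inconclusive = fewer than 70 cells counted for the yeast strain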;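 note: median GFP channel fluorescence of the gated AGP1 strain per well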
MEP2 TOR yeast = modulators of TOR pathway MEP2-GFP in S. cerevisiae; GFP response vs DMSO, % at 10 µM; hit rate 0.51% among 330,000; S. cerevisiae MEP2-GFP strain, flow cytometry GFP, 3 h; 100% = DMSO control level; AID 2016;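 active = GFP response versus DMSO above a set limit, roughly screen mean plus 3 SD, cut at about 180% in these data; inconclusive = fewer than 70 cells counted for a yeast strain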;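 note: median GFP fluorescence of the barcode-gated MEP2-GFP cells per well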
GASC-1 inh = inhibitors of human GASC-1 (JMJD2C) demethylase; GST-JMJD2C(1-420) H3K9me3 demethylation, DELFIA europium; inhibition, % at 2.35 µM; hit rate 0.069% among 330,000; AID 2099;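 active = more than half of a compound's replicate wells show inhibition beyond 50%, single wells judged on their own value; inconclusive = some, but no more than half, of replicates pass 50% inhibition; inactive = no replicate passes 50% inhibition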;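 note: signal counts dimethyl H3K9 product captured on neutravidin plate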
Target sequence (Q9H3R0 1-420 limits assumed): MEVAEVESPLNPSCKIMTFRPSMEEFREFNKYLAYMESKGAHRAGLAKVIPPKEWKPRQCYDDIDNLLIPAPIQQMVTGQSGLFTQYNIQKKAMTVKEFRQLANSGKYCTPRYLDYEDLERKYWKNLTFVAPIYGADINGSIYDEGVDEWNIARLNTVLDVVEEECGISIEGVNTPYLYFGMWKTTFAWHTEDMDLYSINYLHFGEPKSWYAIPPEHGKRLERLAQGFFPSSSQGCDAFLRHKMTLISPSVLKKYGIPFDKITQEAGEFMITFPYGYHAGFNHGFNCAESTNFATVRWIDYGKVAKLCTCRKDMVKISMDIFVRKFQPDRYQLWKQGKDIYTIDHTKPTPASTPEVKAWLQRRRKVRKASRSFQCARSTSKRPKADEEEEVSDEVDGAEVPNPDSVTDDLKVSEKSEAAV
Numbers stand for hits; . = inactive; ? = inconclusive; / = not tested or not shown; [ ] = dose if it differs, or a comment. Most compounds without a hit are left out; they make up all but 0.97% or so of the library.

SMILES | CIT2-GFP yeast | RPL19A TOR yeast | LAP4-GFP MLPCN | AGP1 TOR yeast | MEP2 TOR yeast | GASC-1 inh
CC1CCCCN1CC(=O)Nc1ccc2c(c1)OCO2 (centres undefined) | . | . | . | . | . | .
C=CCc1cccc(Cl)c1OCCCNC1CCCC1 | . | . | . | . | . | .
Cc1cc(C(=O)N2CCN(S(=O)(=O)c3ccc(F)c(Cl)c3)CC2)c(C)o1 | . | . | . | . | . | .
O=C(CSc1ncnc2c1oc1ccccc12)Nc1cccc(C(F)(F)F)c1 | . | . | . | . | . | .
CNc1nc(C)c([N+](=O)[O-])c(Nc2ccc(OC)cc2)n1 | . | . | . | . | . | .
CN(C)CCCN1C(=O)C(=O)/C(=C(/O)c2ccncc2)C1c1ccccc1 (centres undefined) | ? | 46.3[may fluoresce violet] | . | ? | 288.5[may fluoresce violet] | .
Cc1ccc(S(=O)(=O)CCC(=O)c2cccc([N+](=O)[O-])c2)cc1 | 161[may fluoresce green] | . | . | . | . | .
CC1CCN(CCCOc2ccc(Br)cc2Cl)CC1 | ? | 28[may fluoresce violet] | . | ? | . | .
O=C(c1ccc(O)cc1)c1ccc(O)cc1O | . | . | . | . | . | .
COc1cc(NC(=O)c2cccc(S(=O)(=O)N3CCCCC3)c2)cc(OC)c1OC | . | . | . | . | . | /
Cc1cccc(/C(N)=N/OC(=O)C23CC4CC(CC(C4)C2)C3)c1 | 154 | . | . | . | . | .
O=C(CNC(=O)c1ccco1)OCN1C(=O)c2ccccc2C1=O | ? | . | . | . | 269[may fluoresce violet] | .
Cc1ccc(NC(=O)CNc2ccccc2N2CCCC2=O)cc1S(=O)(=O)N1CCCCC1 | . | . | . | . | . | .
CCCCCCN1C2=NCCCN2c2ccccc21 | . | . | . | . | . | .
CN(Cc1ccnc2ccccc12)C(=O)C1CCC(=O)N(Cc2ccccc2F)C1 (centres undefined) | . | . | . | . | . | .
Cc1csc(CN(C)C(=O)CC2C(=O)NCCN2Cc2ccc(Cl)c(F)c2)n1 (centres undefined) | . | . | . | . | . | .
COc1cc2c(cc1OC)CN(C(=O)NS(=O)(=O)c1ccc(C)cc1)CC2 | ? | 47[may fluoresce violet] | . | . | 582[may fluoresce violet] | .
Cc1ccccc1NS(=O)(=O)c1c(C(=O)N2CCCCCC2)c(C)n(C)c1C | . | . | . | . | . | .
Cc1cc(/C=C2/SC(=S)N(c3ccc([N+](=O)[O-])cc3)C2=O)c(C)n1-c1cccnc1 | . | . | . | . | . | .
CCCCCCCc1c(O)nc(SCC(=O)O)[nH]c1=O | . | . | . | . | . | .
CCOc1cc(/C=C2\N=C(C)OC2=O)cc(Cl)c1OCC(=O)OC | . | . | 170 | . | . | .
CC(=O)N1CCN(c2ccc(Nc3ncnc4c3oc3ccccc34)cc2)CC1 | ? | 22[may fluoresce violet] | . | / | 427[may fluoresce violet] | .
Cc1ccc2c(c1)C1CN(C)CCC1N2C(=O)c1ccc(Cl)c(S(=O)(=O)N2CCOCC2)c1 (centres undefined) | . | . | 150 | . | . | .
Cc1nc(N2CCC(C)CC2)c2oc3ccccc3c2n1 | ? | 49[may fluoresce violet] | . | / | 252[may fluoresce violet] | .
CCOc1ccc2nc(Cl)c(/C=C/C(=O)c3ccco3)cc2c1 | ? | 37[may fluoresce violet] | . | / | 507[may fluoresce violet] | .
SMILES | CIT2-GFP yeast | RPL19A TOR yeast | LAP4-GFP MLPCN | AGP1 TOR yeast | MEP2 TOR yeast | GASC-1 inh
COc1ccc(NC(=O)c2cccs2)cc1 | ? | 46[may fluoresce violet] | . | / | 297[may fluoresce violet] | .
CCC(CC)N1CCN(S(=O)(=O)c2ccc(OC)cc2)CC1 | . | . | . | . | . | .
COc1cccc(/C=N/NC(=O)c2ccncc2)c1OC(=O)c1ccc(Br)cc1 | ? | 17.4[may fluoresce violet] | . | ? | . | .
O=C(c1cccc(Oc2c(Cl)cccc2[N+](=O)[O-])c1)N1CCOCC1 | . | . | . | . | . | .
CCc1ccccc1OCC(=O)NC1CCCC1 | / | / | / | / | / | .
Cc1cc(SCc2ccccc2)nc(=O)[nH]1 | ? | . | . | . | 204[may fluoresce violet] | .
COc1cccc(N2CCN(S(=O)(=O)c3ccc4nc(-c5ccccc5)[nH]c4c3)CC2)c1 | ? | / | . | . | 276.9[may fluoresce violet] | .
CCn1c(SCc2ccccc2)nc2cc(S(N)(=O)=O)ccc21 | . | . | . | . | . | .
Cc1ccc(C)c(N(C(=O)c2csnn2)C(C(=O)NC2CCCC2)c2cccnc2)c1 (centres undefined) | . | . | . | . | . | 71
CCOc1ccc(Nc2nc(N(C)c3ccccc3)nc(N)c2[N+](=O)[O-])cc1 | . | . | . | . | 199 | .
O=C(NC(=S)NNC(=O)c1ccco1)c1ccc(F)cc1 | ? | 8.6[may fluoresce violet] | ? | ? | ? | .
O=C(O)C1CC=CCC1C(=O)N1CCN(c2nc(-c3ccccc3Cl)c3cc(Br)ccc3n2)CC1 (centres undefined) | ? | . | . | . | 191.9[may fluoresce violet] | .
O=C(CSc1nnc(C2COc3ccccc3O2)o1)N1CCCC1 (centres undefined) | . | . | 172.5 | 157.8 | 445.2 | .
COC(=O)c1ccc(CS(=O)(=O)c2ccc(F)cc2)o1 | . | . | 151.8 | . | 535.9 | .
CCN(CC)c1ccc2cc(-c3nc4ccccc4n3C)c(=O)oc2c1 | . | . | . | . | . | .
O=C(CNC(=O)C1CCCCC1)OCC(=O)c1cccc(Cl)c1 | . | . | . | . | . | .
COc1ccccc1N(CC(=O)NCc1ccccc1C)S(=O)(=O)c1ccc(C)cc1 | ? | ? | ? | ? | 206[may fluoresce red and violet] | .
Oc1oc(-c2ccccc2)nc1C=Nc1ccccc1 | . | . | . | . | . | .
Nc1nn2c(-c3ccccc3)cc(=O)[nH]c2c1N=Nc1ccc(O)cc1 | . | . | . | . | . | 51
Cc1ccc(CNc2nc(N)c([N+](=O)[O-])c(Nc3ccc(F)cc3)n2)cc1 | . | . | . | . | . | .
COC(=O)c1c(C)noc1-c1snnc1C | . | . | . | . | . | .
Cc1cccc(OCc2nnc(SCC(=O)NC3CCCCC3)n2C)c1 | . | . | . | . | . | .
Cc1nn(Cc2ccc(Cl)cc2)c(=O)n1N(C)c1ncc(C(F)(F)F)cc1Cl | . | . | . | / | 207 | .
O=C1ON=C(c2ccccc2)/C1=C/c1ccccc1 | . | . | . | . | . | .
COc1ccc(CNC(=O)COC(=O)c2ccc(S(=O)(=O)NCc3ccco3)cc2)cc1 | . | . | . | . | . | .
COc1ccccc1C1C2=C(CC(C)(C)CC2=O)N(CC(=O)O)C2=C1C(=O)CC(C)(C)C2 | . | . | . | . | 239 | .
Cc1cc(=O)c(C(=O)O)nn1-c1ccccc1C(F)(F)F | . | . | . | . | . | .
Cc1cccc2nc(-c3cccnc3)c(NCCC(C)C)n12 | . | . | . | . | 179 | .
Cc1cccc(NS(=O)(=O)c2ccc(C(=O)NCC(c3ccco3)N(C)C)cc2)c1C (centres undefined) | . | . | . | . | . | .
